“And” between values parts separate entries of the source, which are not always exact repeats. Equal entries are not always repeated. Records with an inconclusive call do not appear. The source made the active and inactive calls. Unless noted, the call rests on the fitted dose curve; in most records, active means well fitted curve in the direction sought with a large enough effect in the repeat runs; inconclusive means weak or mixed curves; inactive means no such curve, though single readings can be large; an effect the other way counts as inactive or inconclusive.

In PubChem BioAssay (Tox21) one finds Potency and outcome data, which are given here for 10 compounds.

The nature of assay [1]: qHTS assay to identify aromatase inhibitors - cell viability counter screen (AID 743084).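 Further: cells stimulated with testosterone during compound exposure; nearly all actives have a fitted effect of over 55% in size.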 Further: potency means the concentration at half of the fitted maximal effect.
For assay [2], the target named is Aryl hydrocarbon receptor (Homo sapiens) (UniProt P35869). Nature of the assay: qHTS assay to identify small molecule that activate the aryl hydrocarbon receptor (AhR) signaling pathway (AID 743085).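 Further: HG2L7.5c1 human HepG2 liver cells with stably integrated DRE-driven firefly reporter; series mostly up to about 70 µM; nearly all actives have a fitted effect of over 15% in size.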 The gist of the method: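 24 h compound exposure, 37C, HepG2-derived HG2L7.5c1 cells with DRE-responsive luciferase. Readouts: fluorescence viability, then luminescence at room temperature after 30 min.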
Chain of Aryl hydrocarbon receptor (Homo sapiens) (P35869 whole entry, looked up): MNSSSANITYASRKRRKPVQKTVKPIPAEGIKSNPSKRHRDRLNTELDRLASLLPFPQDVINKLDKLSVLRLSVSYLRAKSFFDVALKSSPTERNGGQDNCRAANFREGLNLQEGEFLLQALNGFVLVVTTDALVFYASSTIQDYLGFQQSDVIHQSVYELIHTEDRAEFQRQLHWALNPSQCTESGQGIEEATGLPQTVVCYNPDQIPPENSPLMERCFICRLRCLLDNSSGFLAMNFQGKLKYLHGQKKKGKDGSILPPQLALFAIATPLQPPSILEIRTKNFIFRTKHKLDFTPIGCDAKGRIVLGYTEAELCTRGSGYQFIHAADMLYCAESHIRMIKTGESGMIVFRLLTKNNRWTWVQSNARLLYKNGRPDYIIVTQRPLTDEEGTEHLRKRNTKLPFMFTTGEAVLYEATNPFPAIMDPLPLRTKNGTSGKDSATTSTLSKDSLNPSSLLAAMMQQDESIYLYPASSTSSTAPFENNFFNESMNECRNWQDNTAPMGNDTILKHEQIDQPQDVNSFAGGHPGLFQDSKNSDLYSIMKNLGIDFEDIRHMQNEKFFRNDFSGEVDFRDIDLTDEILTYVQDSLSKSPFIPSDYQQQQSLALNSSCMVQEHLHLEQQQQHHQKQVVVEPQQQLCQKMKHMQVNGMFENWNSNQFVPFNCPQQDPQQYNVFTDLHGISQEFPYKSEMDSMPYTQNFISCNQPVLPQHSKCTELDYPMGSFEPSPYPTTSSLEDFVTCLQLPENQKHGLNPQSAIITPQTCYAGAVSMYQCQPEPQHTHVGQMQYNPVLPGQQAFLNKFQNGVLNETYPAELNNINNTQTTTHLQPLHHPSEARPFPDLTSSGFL

A short description of assay [3]: qHTS assay to identify small molecule that activate the aryl hydrocarbon receptor (AhR) signaling pathway - cell viability counter screen (AID 743086). Further: nearly all actives have a fitted effect of over 45% in size. Further: potency means the concentration at half of the fitted maximal effect. An outline of the steps:
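HepG2-AhR-luc (HG2L7.5c1) cells, 4000/well, treated 24 h at 37 C with compound; viability measured as CellTiter-Fluor fluorescence after 30 min in the same wells as the luciferase read.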

A short description of assay [4]: qHTS assay to identify small molecule antagonists of the peroxisome proliferator-activated receptor gamma (PPARg) signaling pathway - cell viability counter screen (AID 743194). Further: nearly all actives have a fitted effect of over 55% in size. Further: potency means the concentration at half of the fitted maximal effect. The gist of the method: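 Cytotoxicity counter screen in PPARg-bla HEK293H cells, same wells as reporter assay. Compounds plus 50 nM rosiglitazone (final) for 17 h at 37 C, then viability read by CellTiter-Glo luminescence.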

Assay [5] is described as follows: qHTS assay for small molecule agonists of the antioxidant response element (ARE) signaling pathway - cell viability counter screen (AID 743203; calls by dose curve; further: nearly all actives have a fitted effect of over 55% in size; further: potency means the concentration at half of the fitted maximal effect). An outline of the steps: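 Compounds in DMSO were pinned onto ARE-bla HepG2 cells plated 5 hrs earlier at 2,000 cells/well. Sixteen hours later at 37C/5% CO2, CellTiter-Glo was added and luminescence measured after 30 min at room temperature.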

Assay [6] is described as follows: qHTS assay to identify small molecule agonists of the peroxisome proliferator-activated receptor delta (PPARd) signaling pathway - cell viability counter screen (AID 743211). Further: nearly all actives have a fitted effect of over 55% in size. Further: potency means the concentration at half of the fitted maximal effect. The gist of the method: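 Luminescent ATP viability assay (CellTiter-Glo, 30 min RT) in UAS-bla HEK293H cells carrying the PPAR delta reporter construct, 3000 cells/well, after a 17 h compound treatment at 37 C.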

The nature of assay [7]: qHTS assay to identify small molecule antagonists of the peroxisome proliferator-activated receptor delta (PPARd) signaling pathway - cell viability counter screen (AID 743213). Further: nearly all actives have a fitted effect of over 50% in size. Further: potency means the concentration at half of the fitted maximal effect. An outline of the steps:
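In this counter screen, HEK293H cells carrying a UAS-beta-lactamase reporter are co-treated with test compounds and 300 nM L165041 (final) for 17 h at 37 C; cell viability is quantified by CellTiter-Glo luminescence.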

Assay [8] in a line: qHTS assay to identify small molecule antagonists of the farnesoid-X-receptor (FXR) signaling pathway - cell viability counter screen (AID 743221; active means well fitted cell-killing curve with a large enough effect in the repeat runs, not every such curve was filed as active; further: nearly all actives have a fitted effect of over 50% in size; further: potency means the concentration at half of the fitted maximal effect). The gist of the method: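 In GeneBLAzer FXR-UAS-bla HEK 293T cells stimulated with 50 uM chenodeoxycholic acid (final), compounds acted for 16 h at 37 C. Viability was assessed afterwards by CellTiter-Glo luminescence.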
A short description of assay [9]: qHTS assay for small molecule activators of the heat shock response signaling pathway - cell viability counter screen (AID 743209). Further: nearly all actives have a fitted effect of over 50% in size. Further: potency means the concentration at half of the fitted maximal effect. The gist of the method: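 Counter screen for cytotoxicity in HeLa HSE-bla reporter cells. Treatment was 5 h at 37 C; viability was detected by luminescent ATP assay (CellTiter-Glo) in the same wells as the beta-lactamase read.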
The nature of assay [10]: qHTS assay for small molecule activators of the heat shock response signaling pathway (AID 743210; active means well fitted activation curve with a large enough effect in the signal ratio in the repeat runs, with a control signal flat, not every such curve was filed as active; the % refers to the signal ratio;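 further: HeLa cells with beta-lactamase reporter driven by heat shock elements; series mostly up to about 63 µM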). An outline of the steps: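 Quantitative high-throughput format using an engineered HeLa line in which heat shock response elements drive beta-lactamase; after 5 h with compound, cells received a B/G FRET substrate and fluorescence was read.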
The target in assay [11] is Peroxisome proliferator-activated receptor delta (Homo sapiens) (UniProt Q03181). Nature of the assay: qHTS assay to identify small molecule agonists of the peroxisome proliferator-activated receptor delta (PPARd) signaling pathway (AID 743212; calls by dose curve). An outline of the steps: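 Quantitative high-throughput agonist screen in a HEK293H beta-lactamase reporter line under UAS control. Compounds in DMSO, at 37 C. Fluorescence read after 2 h with FRET substrate at room temperature.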
Chain of Peroxisome proliferator-activated receptor delta (Homo sapiens) (Q03181 whole entry, looked up): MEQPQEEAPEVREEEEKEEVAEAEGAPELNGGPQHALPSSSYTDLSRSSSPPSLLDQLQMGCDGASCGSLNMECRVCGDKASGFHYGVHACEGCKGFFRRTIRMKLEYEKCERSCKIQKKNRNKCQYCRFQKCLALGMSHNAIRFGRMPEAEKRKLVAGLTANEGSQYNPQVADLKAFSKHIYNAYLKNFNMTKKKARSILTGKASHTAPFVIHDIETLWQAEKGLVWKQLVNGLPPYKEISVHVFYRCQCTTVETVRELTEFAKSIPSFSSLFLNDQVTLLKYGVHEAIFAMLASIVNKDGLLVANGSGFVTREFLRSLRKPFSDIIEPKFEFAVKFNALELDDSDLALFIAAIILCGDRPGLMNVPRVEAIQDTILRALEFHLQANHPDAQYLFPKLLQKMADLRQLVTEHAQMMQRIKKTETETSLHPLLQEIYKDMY

For assay [12] the target is unchanged. Nature of the assay: qHTS assay to identify small molecule antagonists of the peroxisome proliferator-activated receptor delta (PPARd) signaling pathway (AID 743215; active means well fitted inhibition curve with a large enough effect in the signal ratio in the repeat runs, not every such curve was filed as active; the % refers to the signal ratio;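 further: cells stimulated with agonist L165041 at 300 nM final during compound exposure; series mostly up to about 62 µM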). An outline of the steps: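 With L165041 present at 300 nM final, compounds were incubated 17 h at 37 C on PPARd UAS-bla HEK293H cells. A FRET-based beta-lactamase substrate was then applied for 2 h at room temperature and fluorescence intensity recorded.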

Assay [13] deals with Bile acid receptor (Homo sapiens) (UniProt Q96RI1). Nature of the assay: qHTS assay to identify small molecule antagonists of the farnesoid-X-receptor (FXR) signaling pathway (AID 743217; active means well fitted inhibition curve with a large enough effect in the signal ratio in the repeat runs, not every such curve was filed as active; the % refers to the signal ratio). An outline of the steps: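 In this cell-based antagonist screen, inhibition of CDCA-driven (50 uM final) UAS-beta-lactamase expression in HEK 293T cells was measured by FRET fluorescence following 16 h compound exposure at 37 °C.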
Chain of Bile acid receptor (Homo sapiens) (Q96RI1 whole entry, looked up): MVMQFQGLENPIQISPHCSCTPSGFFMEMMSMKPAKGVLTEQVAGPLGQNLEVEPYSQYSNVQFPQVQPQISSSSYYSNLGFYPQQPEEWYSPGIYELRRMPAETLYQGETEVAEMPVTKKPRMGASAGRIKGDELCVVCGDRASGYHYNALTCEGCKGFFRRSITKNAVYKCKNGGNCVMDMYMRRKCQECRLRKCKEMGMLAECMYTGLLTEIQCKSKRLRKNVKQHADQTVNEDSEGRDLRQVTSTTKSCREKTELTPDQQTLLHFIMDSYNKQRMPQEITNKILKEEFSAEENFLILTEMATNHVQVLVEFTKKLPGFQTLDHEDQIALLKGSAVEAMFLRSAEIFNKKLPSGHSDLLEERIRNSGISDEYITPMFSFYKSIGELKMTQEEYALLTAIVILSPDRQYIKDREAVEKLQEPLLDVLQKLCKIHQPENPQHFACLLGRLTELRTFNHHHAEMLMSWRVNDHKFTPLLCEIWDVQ

Assay [14] can be described thus: qHTS assay to identify small molecule agonists of the farnesoid-X-receptor (FXR) signaling pathway - cell viability counter screen (AID 743218). Further: nearly all actives have a fitted effect of over 45% in size. Further: potency means the concentration at half of the fitted maximal effect. The gist of the method: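 After 16 h at 37 C with test compounds, FXR-bla HEK 293T cells were given LiveBLAzer B/G substrate for 2 h at RT and then CellTiter-Glo; luminescence was taken after 30 min.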
Assay [15] deals with Bile acid receptor (Homo sapiens) (UniProt Q96RI1). As to the kind of experiment: qHTS assay to identify small molecule agonists of the farnesoid-X-receptor (FXR) signaling pathway (AID 743220; active means well fitted activation curve with a large enough effect in the signal ratio in the repeat runs, not every such curve was filed as active; the % refers to the signal ratio). An outline of the steps: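 Beta-lactamase reporter under UAS control in GeneBLAzer FXR HEK 293T cells (5000/well) measured with LiveBLAzer FRET substrate after 2 h at room temperature. Compound exposure lasted 16 h at 37C.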

Assay [16] has as its target Vitamin D3 receptor (Homo sapiens) (UniProt P11473). Nature of the assay: qHTS assay to identify small molecule agonists of the vitamin D receptor (VDR) signaling pathway (AID 743222; calls by dose curve). An outline of the steps: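 VDR-bla cells were seeded, left 4 h, treated with compounds in DMSO for 16 h, incubated 2 h at RT with B/G FRET substrate, and read for fluorescence.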
Assay [17] can be described thus: qHTS assay for small molecule agonists of the antioxidant response element (ARE) signaling pathway (AID 743202; active means well fitted activation curve with a large enough effect in the signal ratio in the repeat runs, not every such curve was filed as active; the % refers to the signal ratio). An outline of the steps:
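Agonist mode reporter screen: HepG2 cells with ARE-controlled beta-lactamase are incubated with test compounds for 16 h at 37 C, and beta-lactamase activity is measured as fluorescence of cleaved B/G FRET substrate.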

Assay [18] addresses Peroxisome proliferator-activated receptor gamma (Homo sapiens) (UniProt P37231). As to the kind of experiment: qHTS assay to identify small molecule antagonists of the peroxisome proliferator-activated receptor gamma (PPARg) signaling pathway (AID 743191; calls by dose curve; further: potency means the concentration at half of the fitted maximal effect; nearly all actives have a fitted effect of over 30% in size). An outline of the steps: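 GeneBLAzer PPARg UAS-bla HEK293H cells, 5 h post-plating, exposed to compounds 17 h at 37C. LiveBLAzer B/G FRET substrate added for 1 h at room temperature; beta-lactamase reporter read by fluorescence intensity.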

Assay [19] has the same target. Nature of the assay: qHTS assay to identify small molecule agonists of the peroxisome proliferator-activated receptor gamma (PPARg) signaling pathway (AID 743094; active means well fitted activation curve with a large enough effect in the signal ratio in the repeat runs, not every such curve was filed as active; the % refers to the signal ratio; further: potency means the concentration at half of the fitted maximal effect). The gist of the method:
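Following 5 h plating at 37C, PPARg-bla HEK293H cells receive compound or DMSO for 17 h; fluorescence intensity is recorded after LiveBLAzer B/G loading for 1 h at room temperature.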

Chain of Vitamin D3 receptor (Homo sapiens) (P11473 whole entry, looked up): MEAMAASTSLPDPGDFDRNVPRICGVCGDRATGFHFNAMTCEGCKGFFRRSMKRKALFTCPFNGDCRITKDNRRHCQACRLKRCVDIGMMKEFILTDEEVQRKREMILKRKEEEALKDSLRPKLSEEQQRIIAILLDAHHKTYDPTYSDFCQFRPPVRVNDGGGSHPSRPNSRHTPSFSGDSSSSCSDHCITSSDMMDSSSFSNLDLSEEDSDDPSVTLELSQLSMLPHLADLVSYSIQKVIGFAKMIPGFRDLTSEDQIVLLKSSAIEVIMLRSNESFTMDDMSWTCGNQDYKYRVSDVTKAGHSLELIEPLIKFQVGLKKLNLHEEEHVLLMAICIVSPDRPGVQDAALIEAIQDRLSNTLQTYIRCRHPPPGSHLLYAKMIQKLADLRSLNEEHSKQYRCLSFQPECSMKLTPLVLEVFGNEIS
Chain of Peroxisome proliferator-activated receptor gamma (Homo sapiens) (P37231 whole entry, looked up): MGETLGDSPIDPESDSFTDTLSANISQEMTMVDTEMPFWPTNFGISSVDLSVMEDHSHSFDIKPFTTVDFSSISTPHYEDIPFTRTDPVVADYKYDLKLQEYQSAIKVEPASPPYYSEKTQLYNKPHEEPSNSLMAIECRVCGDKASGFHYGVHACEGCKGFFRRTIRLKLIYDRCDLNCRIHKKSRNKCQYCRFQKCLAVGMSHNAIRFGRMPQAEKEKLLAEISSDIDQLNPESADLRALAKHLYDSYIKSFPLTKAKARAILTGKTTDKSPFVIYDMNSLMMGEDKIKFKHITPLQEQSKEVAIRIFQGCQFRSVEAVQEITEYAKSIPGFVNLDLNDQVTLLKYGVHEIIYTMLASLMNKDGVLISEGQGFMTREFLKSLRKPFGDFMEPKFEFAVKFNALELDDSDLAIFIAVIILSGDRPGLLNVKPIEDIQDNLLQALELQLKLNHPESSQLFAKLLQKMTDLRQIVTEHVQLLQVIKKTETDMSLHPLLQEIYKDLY

Take `COc1cc(C=C2CCC/C(=C\c3ccc(O)c(OC)c3)C2=O)ccc1O`: the Potency was 21.1 µM (active) in assay [1]; 23.7 µM (active) in assay [3]; 21.1 µM (active) in assay [4]; 26.6 µM (active) in assay [5]; 29.8 µM (active) in assay [6]; 33.5 µM (active) in assay [7]. Also, in assay [8], the Potency is 23.7 µM (active). In assay [2], the Potency entry is “inactive”.

`C[Si](C)(C)Cl`: the Potency entry in assay [1], in assay [2], in [3], in assay [4], in assay [5] and in assay [9] was “inactive” each time. Moreover, the Potency entry in assay [10], in assay [6], in assay [7], in assay [12], in assay [13] and in assay [14] was “inactive” each time. Besides, the Potency result in assay [15] and in assay [8] was “inactive” in each case. Besides, in assay [11], the compound was classed as inactive.

As to `CCN=c1cc2oc3cc(NCC)c(C)cc3c(-c3ccccc3C(=O)OCC)c-2cc1C`, the Potency is 1.21 µM (active) and 1.93 µM (active) in assay [1]; 6.83 µM (active) and 7.7 µM (active) in assay [3]; 10.9 µM (active) and 6.92 µM (active) in [4]; 60.9 µM (active) and 30.6 µM (active) in assay [5]; 30.8 µM (active) and 19.5 µM (active) in [9]; 48.8 µM (active) and 27.5 µM (active) in assay [6]. Besides, the Potency is 38.8 µM (active) and 24.5 µM (active) in [7]; 48.8 µM (active) and 38.9 µM (active) in [14]; 54.7 µM (active) and 54.9 µM (active) in [8]. The Potency entry in assay [2] and in assay [15] was “inactive” in each case. The result in assay [11] was inactive.

Consider `c1cc2c3c(c1)ccc1cccc(c13)C2`, for which the Potency result in assay [1], in assay [2], in assay [3], in assay [7], in [12] and in [8] was “inactive” throughout. The Potency result in assay [16] was “inactive”. In assay [6], the Potency was 56.1 µM (active). Also, the outcome in assay [11] was inactive.

With `CCN=C1C=CC(=C(c2ccc(N(CC)CC)cc2)c2ccc(N(CC)CC)cc2)c2ccccc21`, the Potency in assay [1] is 9.63 µM (active); in assay [3], 24.2 µM (active); in [4] it was 0.154 µM (active); in [5], 5.42 µM (active); in assay [9] it was 21.7 µM (active); in assay [6] it was 3.87 µM (active). The Potency in assay [7] is 12.2 µM (active); in assay [14], 6.88 µM (active); in [8], 13.7 µM (active). In assay [2], the Potency result was “inactive”.

Take `CCCCCCCCCCCCCOP(=O)(O)O`: the Potency result in assay [1], in assay [2], in assay [3], in assay [12], in assay [14] and in assay [8] was “inactive” throughout. The Potency entry in assay [16] is “inactive”. For the same compound, the results for the Potency in assay [4], in [5] and in assay [9] were 43.6 µM (active), 43.3 µM (active) and 34.7 µM (active), respectively. Further, the result in [11] was inactive.

With `CCCSS/C(CCO)=C(\C)N(C=O)Cc1cnc(C)nc1N`, the Potency entry in [1], in assay [2], in [3], in assay [4], in assay [17] and in assay [5] was “inactive” in each case. The Potency result in assay [9], in assay [6], in assay [7], in assay [8] and in assay [16] was “inactive” each time.

Turning to `CNC(=O)c1cc(Oc2ccc(NC(=O)Nc3ccc(Cl)c(C(F)(F)F)c3)cc2)ccn1`, the Potency in assay [1] was 23.7 µM (active); in assay [3] it was 18.8 µM (active); in assay [18], 10.6 µM (active); in [4], 18.8 µM (active); in assay [6], 15 µM (active); in assay [7], 10.6 µM (active). Also, the Potency in [8] was 29.8 µM (active). In addition, the Potency entry in assay [2], in assay [9], in [15] and in assay [16] was “inactive” each time. Besides, the outcome in [11] was inactive.

For the compound `CC(O)C#CC(C)O` (centres undefined), the Potency in assay [1] was 30.3 µM (active); in assay [19], 54.4 µM (active); in assay [9] it was 21.7 µM (active). Moreover, the Potency result in assay [2], in assay [3], in [7], in assay [14] and in assay [8] was “inactive” in each case. Further, the compound was classed as inactive in assay [11].

In the case of `COCC(=O)O[C@]1(CCN(C)CCCc2nc3ccccc3[nH]2)CCc2cc(F)ccc2[C@@H]1C(C)C`, the Potency in assay [1] is 26.6 µM (active); in assay [3] it was 9.44 µM (active); in assay [4], 29.8 µM (active); in assay [5], 23.7 µM (active); in [6], 11.9 µM (active); in [7] it was 16.8 µM (active). In addition, the values for the Potency in [14] and in [8] were 11.9 µM (active) and 23.7 µM (active), respectively. The Potency entry in assay [2], in assay [9], in assay [10] and in assay [15] was “inactive” each time.
